Drawing on ChEMBL document CHEMBL1157539, “Thousands of chemical starting points for antimalarial lead identification” (Nature, 2010), this text covers Inhibition for 40 compounds.

The test system of one test is Plasmodium falciparum. Nature of the test: GSK_TCMDC: Inhibition of Plasmodium falciparum 3D7 in whole red blood cells, using parasite LDH activity as an index of growth. Test compounds present at 2uM. Format: functional.
For `O=C(NC1CCN(Cc2ccccc2)CC1)c1cccc(Nc2nc(-c3ccccc3)cs2)c1`, the Inhibition is listed as 84%.

Consider `CCOc1ccc2c(=NN=Cc3ccc(OC)c(OC)c3)cc(C)[nH]c2c1`, for which the Inhibition is 100%.

In turn, `COc1ccc(CNC2CCCC2)cc1-c1ccc(S(=O)(=O)NCCN2CCCC2)s1.O=C(O)C(F)(F)F` returned an Inhibition of 96%.

Compound `COc1ccc2nccc([C@@H](O)CN3CCC(NCc4cc5c(F)ccc(F)c5[nH]4)CC3)c2c1.O=C(O)C(=O)O` came in with an Inhibition of 100%.

In the case of `Cn1c(Sc2ncnc3sccc23)nc2ccccc21`, the Inhibition is listed as 100%.

`O=C(NC1CCCCC1)C(c1cccs1)N(CCc1ccccc1)C(=O)c1ccco1` (stereo not given) had an Inhibition of 92%.

`CC(C)(C)c1ccc(CNC(=O)c2ccc(CNC3CCC(N)CC3)s2)cc1` (stereo not given) came in with an Inhibition of 100%.

`Cc1sc(CNCCCNc2cc(=O)c3ccccc3[nH]2)c(C(F)(F)F)c1C.Cl` showed an Inhibition of 99%.

In the case of `C=CCOc1ccccc1CNCC(O)c1cc(Br)cs1` (stereo not given), the Inhibition worked out at 93%.

Regarding `O=C(Nc1ccc2[nH]c(-c3ccc4nc(NC(=O)C5CCCCC5)sc4c3)nc2c1)C1CCCCC1`, the Inhibition came out at 100%.

In the case of `Cc1ccc(-c2cncc(-c3cc(NC4CCN(Cc5ccccc5)CC4)nc(-c4ccccc4)n3)c2)cc1`, the Inhibition came out at 100%.

As to `COc1ccc(CN(C)CCCc2ccc(NC(=O)c3cccc4c(O)c5ccccc5nc34)cc2)cc1OC`, the Inhibition is reported as 99%.

`CCOc1cc2ncnc(Nc3ccc(OCc4ccccc4F)c(Cl)c3)c2cc1OCC.Cl` registered an Inhibition of 100%.

In the case of `Cn1nc(-c2ccccc2F)c2cc(C(=O)NC3CCN(Cc4ccccc4)CC3)sc21`, the Inhibition is listed as 97%.

`CC(Nc1ncc(-c2ccsc2)c(-c2nccs2)n1)c1ccc2c(c1)OCCO2` (stereo not given): the Inhibition was found to be 81%.

With `CCCc1cc(NCC)nc(Nc2ccc(C)cc2)n1`, the Inhibition came out at 95%.

For the compound `Cc1cccc2nc(-c3ccc(-c4ccc(NC(=O)NC5CC5c5ccccc5)cc4)cc3)[nH]c12` (stereo not given), the Inhibition is reported as 96%.

In turn, `CCn1ccc2c(N3CCCS3(=O)=O)cc(C(=O)N[C@@H](Cc3ccccc3)[C@H](O)CNC(C)(C)c3cccc(OC)c3)cc21` displayed an Inhibition of 99%.

`Cc1ccc(NC(=O)c2cn(-c3ccccc3)nc2-c2ccc(F)cc2)cc1[N+](=O)[O-]`: the Inhibition came out at 92%.

In turn, `COc1ccc(/C=C/C(=O)Nc2ccc(-c3ccncc3)cc2)cc1CCCN(C)C.O=C(O)/C=C\C(=O)O` registered an Inhibition of 100%.

Regarding `CC1(C)N=C(N)N=C(N)N1O.Cl`, the Inhibition is 93%.

As for `CCN(CC)CCCNc1c2ccccc2nc2ccccc12.Cl`, the Inhibition is listed as 100%.

The compound `CC(C)[C@H](NC(=O)c1ccc(O)c(-c2ccc(Cl)c(Cl)c2)c1)C(=O)NCCN1CCCC1` yielded an Inhibition of 98%.

The compound `Cc1ccc(C(=O)Nc2ccc(Cl)c(N3CCN(CCc4ccccc4)CC3)c2)cc1.O=C(O)C(F)(F)F` gave an Inhibition of 90%.

In turn, `Cc1cc(N(C)C)nc(Nc2ccc(NC(=O)c3ccccc3F)cc2)n1` had an Inhibition of 89%.

Turning to `CNS(=O)(=O)c1ccc(NC(=O)c2cc(-c3cccnc3)nc3ccc(Br)cc23)cc1`, the Inhibition was determined as 100%.

In the case of `C/C=C/COc1ccc(-c2c(C)[nH]c(C)c(Cl)c2=O)cc1`, the Inhibition was 97%.

In the case of `Cc1ccc(C2(C)CC(C)(C)N(C(=O)COc3ccc4ccccc4c3)c3ccccc32)cc1` (stereo not given), the Inhibition is 100%.

`CC(Cc1ccc(NC(=O)c2ccc(CNCCCCc3ccccc3)cc2)cc1)NCCc1cccc(Cl)c1.Cl` (stereo not given) displayed an Inhibition of 100%.

In turn, `CCOC(=O)C(C(=O)OCC)c1nc(C)ns1` had an Inhibition of 99%.

Regarding `CCN(CC)CCCC(C)Nc1c(-c2ccc(C)cc2)cnc2ccccc12` (stereo not given), the Inhibition was found to be 85%.

Take `COc1cccc(NC(=O)NC2CCN(CCCCCNC(=O)/C=C/c3ccc(Cl)c(Cl)c3)CC2)c1`: the Inhibition is 100%.

With `Clc1ccc(-c2cc(-c3csc(NCCN4CCCCC4)n3)on2)cc1`, the Inhibition is on record as 91%.

Compound `COc1cc(Nc2nccc(N3CCC(NC(=O)c4cc5ccccc5s4)C3)n2)cc(OC)c1OC` (stereo not given) came in with an Inhibition of 96%.

The compound `CCCn1c(O)nnc1SCC(=O)Nc1cc(Cl)ccc1Cl` displayed an Inhibition of 88%.

With `CC1N=C(N)N=C(N)N1OCc1ccccc1.Cl` (stereo not given), the Inhibition was 94%.

For `Fc1ccc(Nc2ccnc3cc(-c4cccc(CNCCN5CCOCC5)c4)ccc23)c(Cl)c1`, the Inhibition turned out to be 100%.

`CC(C)NCc1ccc(-c2cccc(NC(=O)c3ccc(F)cc3)c2)cc1.O=C(O)C(F)(F)F` returned an Inhibition of 91%.

Take `Cl.O=C(NCCCCN1CCC(c2ccc3c(c2OC(=O)c2ccc(NC(=O)c4ccc(Cl)cc4)cc2)CCCC3)CC1)c1ccc(NC(=O)c2ccc(Cl)cc2)cc1`: the Inhibition is 100%.

The compound `N#Cc1ccc(N[C@@H](CC2CCCCC2)C(=O)N[C@@H]2CCCc3ccccc32)c2ccccc12.O=C(O)C(F)(F)F` had an Inhibition of 99%.

The next test deals with Plasmodium falciparum. Kind of test: GSK_TCMDC: Inhibition of Plasmodium falciparum Dd2 in whole red blood cells, using parasite LDH activity as an index of growth. Test compounds present at 2uM. The format is functional.
The compound `O=C(NC1CCN(Cc2ccccc2)CC1)c1cccc(Nc2nc(-c3ccccc3)cs2)c1` returned an Inhibition of 3%.

`CCOc1ccc2c(=NN=Cc3ccc(OC)c(OC)c3)cc(C)[nH]c2c1` returned an Inhibition of 58%.

On to `COc1ccc(CNC2CCCC2)cc1-c1ccc(S(=O)(=O)NCCN2CCCC2)s1.O=C(O)C(F)(F)F`, for which the Inhibition is 17%.

For `COc1ccc2nccc([C@@H](O)CN3CCC(NCc4cc5c(F)ccc(F)c5[nH]4)CC3)c2c1.O=C(O)C(=O)O`, the Inhibition is recorded as 67%.

Consider `Cn1c(Sc2ncnc3sccc23)nc2ccccc21`, for which the Inhibition stood at 100%.

On to `O=C(NC1CCCCC1)C(c1cccs1)N(CCc1ccccc1)C(=O)c1ccco1` (stereo not given), for which the Inhibition is listed as 63%.

`CC(C)(C)c1ccc(CNC(=O)c2ccc(CNC3CCC(N)CC3)s2)cc1` (stereo not given) had an Inhibition of 10%.

For the compound `Cc1sc(CNCCCNc2cc(=O)c3ccccc3[nH]2)c(C(F)(F)F)c1C.Cl`, the Inhibition was determined as 70%.

`C=CCOc1ccccc1CNCC(O)c1cc(Br)cs1` (stereo not given) returned an Inhibition of 72%.

In turn, `O=C(Nc1ccc2[nH]c(-c3ccc4nc(NC(=O)C5CCCCC5)sc4c3)nc2c1)C1CCCCC1` showed an Inhibition of 68%.

The compound `Cc1ccc(-c2cncc(-c3cc(NC4CCN(Cc5ccccc5)CC4)nc(-c4ccccc4)n3)c2)cc1` registered an Inhibition of 66%.

Regarding `COc1ccc(CN(C)CCCc2ccc(NC(=O)c3cccc4c(O)c5ccccc5nc34)cc2)cc1OC`, the Inhibition is 54%.

`CCOc1cc2ncnc(Nc3ccc(OCc4ccccc4F)c(Cl)c3)c2cc1OCC.Cl` had an Inhibition of 74%.

Compound `Cn1nc(-c2ccccc2F)c2cc(C(=O)NC3CCN(Cc4ccccc4)CC3)sc21` had an Inhibition of 34%.

`CC(Nc1ncc(-c2ccsc2)c(-c2nccs2)n1)c1ccc2c(c1)OCCO2` (stereo not given): the Inhibition came to 66%.

With `CCCc1cc(NCC)nc(Nc2ccc(C)cc2)n1`, the Inhibition was 16%.

In the case of `Cc1cccc2nc(-c3ccc(-c4ccc(NC(=O)NC5CC5c5ccccc5)cc4)cc3)[nH]c12` (stereo not given), the Inhibition is recorded as 3%.

On to `CCn1ccc2c(N3CCCS3(=O)=O)cc(C(=O)N[C@@H](Cc3ccccc3)[C@H](O)CNC(C)(C)c3cccc(OC)c3)cc21`, for which the Inhibition turned out to be 98%.

Turning to `Cc1ccc(NC(=O)c2cn(-c3ccccc3)nc2-c2ccc(F)cc2)cc1[N+](=O)[O-]`, the Inhibition came out at 38%.

The compound `COc1ccc(/C=C/C(=O)Nc2ccc(-c3ccncc3)cc2)cc1CCCN(C)C.O=C(O)/C=C\C(=O)O` yielded an Inhibition of 86%.

`CC1(C)N=C(N)N=C(N)N1O.Cl`: the Inhibition is given as 1%.

In the case of `CCN(CC)CCCNc1c2ccccc2nc2ccccc12.Cl`, the Inhibition worked out at 0%.

On to `CC(C)[C@H](NC(=O)c1ccc(O)c(-c2ccc(Cl)c(Cl)c2)c1)C(=O)NCCN1CCCC1`, for which the Inhibition was 83%.

For `Cc1ccc(C(=O)Nc2ccc(Cl)c(N3CCN(CCc4ccccc4)CC3)c2)cc1.O=C(O)C(F)(F)F`, the Inhibition amounted to 14%.

In turn, `Cc1cc(N(C)C)nc(Nc2ccc(NC(=O)c3ccccc3F)cc2)n1` yielded an Inhibition of 26%.

For the compound `CNS(=O)(=O)c1ccc(NC(=O)c2cc(-c3cccnc3)nc3ccc(Br)cc23)cc1`, the Inhibition turned out to be 55%.

In turn, `C/C=C/COc1ccc(-c2c(C)[nH]c(C)c(Cl)c2=O)cc1` displayed an Inhibition of 97%.

Consider `Cc1ccc(C2(C)CC(C)(C)N(C(=O)COc3ccc4ccccc4c3)c3ccccc32)cc1` (stereo not given), for which the Inhibition turned out to be 98%.

Take `CC(Cc1ccc(NC(=O)c2ccc(CNCCCCc3ccccc3)cc2)cc1)NCCc1cccc(Cl)c1.Cl` (stereo not given): the Inhibition was determined as 96%.

On to `CCOC(=O)C(C(=O)OCC)c1nc(C)ns1`, for which the Inhibition came to 0%.

As for `CCN(CC)CCCC(C)Nc1c(-c2ccc(C)cc2)cnc2ccccc12` (stereo not given), the Inhibition is 65%.

With `COc1cccc(NC(=O)NC2CCN(CCCCCNC(=O)/C=C/c3ccc(Cl)c(Cl)c3)CC2)c1`, the Inhibition is reported as 8%.

`Clc1ccc(-c2cc(-c3csc(NCCN4CCCCC4)n3)on2)cc1` registered an Inhibition of 30%.

`COc1cc(Nc2nccc(N3CCC(NC(=O)c4cc5ccccc5s4)C3)n2)cc(OC)c1OC` (stereo not given) returned an Inhibition of 50%.

The compound `CCCn1c(O)nnc1SCC(=O)Nc1cc(Cl)ccc1Cl` showed an Inhibition of 53%.

`CC1N=C(N)N=C(N)N1OCc1ccccc1.Cl` (stereo not given): the Inhibition came out at 72%.

The compound `Fc1ccc(Nc2ccnc3cc(-c4cccc(CNCCN5CCOCC5)c4)ccc23)c(Cl)c1` gave an Inhibition of 99%.

The compound `CC(C)NCc1ccc(-c2cccc(NC(=O)c3ccc(F)cc3)c2)cc1.O=C(O)C(F)(F)F` yielded an Inhibition of 7%.

Compound `Cl.O=C(NCCCCN1CCC(c2ccc3c(c2OC(=O)c2ccc(NC(=O)c4ccc(Cl)cc4)cc2)CCCC3)CC1)c1ccc(NC(=O)c2ccc(Cl)cc2)cc1` had an Inhibition of 99%.

As to `N#Cc1ccc(N[C@@H](CC2CCCCC2)C(=O)N[C@@H]2CCCc3ccccc32)c2ccccc12.O=C(O)C(F)(F)F`, the Inhibition is given as 99%.
